These results are taken from PubChem BioAssay.

Sequence of Tumor necrosis factor receptor superfamily member 10B (Homo sapiens) (O14763 whole entry, looked up): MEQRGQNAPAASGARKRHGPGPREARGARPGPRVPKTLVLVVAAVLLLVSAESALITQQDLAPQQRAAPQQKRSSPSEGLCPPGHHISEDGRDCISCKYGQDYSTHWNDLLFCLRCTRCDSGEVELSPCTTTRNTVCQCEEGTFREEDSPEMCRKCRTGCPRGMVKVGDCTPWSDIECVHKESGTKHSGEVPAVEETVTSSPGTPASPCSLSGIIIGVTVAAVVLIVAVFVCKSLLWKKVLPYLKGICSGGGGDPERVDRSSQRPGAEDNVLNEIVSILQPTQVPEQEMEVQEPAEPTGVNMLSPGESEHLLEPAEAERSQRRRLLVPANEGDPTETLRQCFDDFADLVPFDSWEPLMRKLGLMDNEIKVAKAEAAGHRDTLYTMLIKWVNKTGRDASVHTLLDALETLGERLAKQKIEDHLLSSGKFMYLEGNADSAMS

The first assay has as its target Tumor necrosis factor receptor superfamily member 10B (Homo sapiens) (UniProt O14763). The experiment in a line: caspase-8 TRAIL sensitization, hit retest, confirmation, cell-based, NB7+caspase-8, with/without TRAIL, luminescence panel (AID 651596). The conditions noted are these: NB7 neuroblastoma + caspase-8, TRAIL sensitization, luminescence viability, with TRAIL, mean of runs, at 10 µM, stronger effect = higher value.
On to `COc1cccc(/C=C/c2ccc3ccccc3n2)c1OC(C)=O`, for which the activity amounted to 67.2%.

Take `CC(=O)c1sc(NC(=O)c2ccc(C)cc2)nc1C`: the activity is 68.5%.

As for `O=c1oc(/C=C/c2ccccc2)nc2ccccc12`, the activity is 76.2%.

Consider `COc1cc(SC)ccc1C(=O)Nc1nc(C)cs1`, for which the activity was found to be 98.2%.

Turning to `Cn1c(=NC(=O)c2cnccn2)sc2ccccc21`, the activity is 57.3%.

`COc1ccc(-c2nc(-c3ccccc3)no2)c(OC)c1`: the activity was found to be 82.3%.

For the compound `Cc1nc2cc(NC(=O)Nc3cccc(F)c3)ccc2n1C`, the activity was 72.3%.

As for `Cc1ccc(-c2cc(C(=O)N/N=C/C=C/c3ccco3)c3ccccc3n2)cc1C`, the activity came to 59.7%.

Consider `O=C(Nc1ccc(NC(=O)c2cccs2)cn1)c1ccco1`, for which the activity stood at 63.1%.

In the case of `COc1ccc(-c2cn3ccc(C)cc3n2)cc1`, the activity came to 82.7%.

Test system in a further assay: not listed separately
The description is as above. Particulars: NB7 neuroblastoma + caspase-8, without TRAIL, luminescence viability, without TRAIL, mean of runs, at 10 µM; in the data active = activity above about 50%; inactive = the rest.
Take `COc1cccc(/C=C/c2ccc3ccccc3n2)c1OC(C)=O`: the activity was determined as 60.8%.

Take `CC(=O)c1sc(NC(=O)c2ccc(C)cc2)nc1C`: the activity turned out to be 68.1%.

For `O=c1oc(/C=C/c2ccccc2)nc2ccccc12`, the activity came to 79.7%.

`COc1cc(SC)ccc1C(=O)Nc1nc(C)cs1`: the activity came out at 97.8%.

On to `Cn1c(=NC(=O)c2cnccn2)sc2ccccc21`, for which the activity was 53.5%.

Regarding `COc1ccc(-c2nc(-c3ccccc3)no2)c(OC)c1`, the activity is 80.7%.

As for `Cc1nc2cc(NC(=O)Nc3cccc(F)c3)ccc2n1C`, the activity came to 65.2%.

`Cc1ccc(-c2cc(C(=O)N/N=C/C=C/c3ccco3)c3ccccc3n2)cc1C`: the activity worked out at 70.4%.

As for `O=C(Nc1ccc(NC(=O)c2cccs2)cn1)c1ccco1`, the activity is 71.5%.

`COc1ccc(-c2cn3ccc(C)cc3n2)cc1`: the activity is 81.1%.
